{"source": "PubChem BioAssay (NCI)", "note": "This is part of a sample that, as a whole, favours compounds with a hit. Of some 83,000 tested, about 20% had one in any assay.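 Negative percent growth values reflect cell death: -40 means 40% of the cells present at the start died, and -100 means all died.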 A number with no mark means an inactive call. Activity calls are given as the source filed them."}
{"test_system": "U251 CNS", "test": "NCI-60 one-dose screen, 48 h (100 = growth as untreated, 0 = no growth, -100 = all killed)", "conditions": "10 µM unless noted", "procedure": "Growth inhibition of the U251 human tumor cell line is measured as a screen for anti-cancer activity. Cells are grown in 96 well plates and exposed to the test compound for 48 hours. Compounds are tested at a single concentration, which is 10^-5 M for most compounds. The reported endpoint is percent growth (GI% or GIPRCNT), where numbers from 0 - 100% represent growth inhibition, and numbers from -100% - 0 represent cell death. For example, a value of 40 represents 60% growth inhibition. A value of 0 means no net growth occurred over the course of the experiment. A value of -40 indicates 40% of cells at the beginning of the experiment died by the end of the experiment. A value of -100 means all cells are dead at the end of the experiment.\nNCI-60 Human Tumor Cell Lines Screen was performed using the standard one-dose NCI protocol, which is described in more detail at https://dtp.cancer.gov/discovery_development/nci-60/default.htm.\nCompounds with GIPRCNT values below 10 were considered active. Activity score was based on GIPRCNT using the following formula: […]\nScore is 0 for GIPRCNT values of 100 or above, 50 for GIPRCNT values of 0, and 100 for GIPRCNT values of -100."}
{"compound": "C[C@@H]1CCC2=C(CCC[C@]2(C)C(=O)O)[C@@]1(C)CCc1ccoc1", "growth": "85.4%"}
{"compound": "O=C1C=CC(Nc2ccccc2[N+](=O)[O-])C1Nc1ccccc1[N+](=O)[O-]", "note": "(stereo not given)", "growth": "72.4%"}
{"compound": "CCOC(=O)C(C#N)C1CCCCC1", "note": "(stereo not given)", "growth": "93.8%"}
{"compound": "Clc1ccc(-c2nnc(COc3ccccc3Cl)o2)cc1", "growth": "60.3%"}
{"compound": "COCCOC(=O)C1=C(C)NC(=S)NC1c1ccc2c(c1)OCO2", "note": "(stereo not given)", "growth": "104%"}
{"compound": "CCN(CC)CCCNc1cccc2c(SCc3ccccc3)ccnc12", "growth": "48.6%"}
{"compound": "COC(/C=C/c1ccc([N+](=O)[O-])cc1)OC", "growth": "74.5%"}
{"compound": "C=CC[N+]1(CC)CCN=C1CCCCCCCCCCCCCCCCC", "note": "(stereo not given)", "growth": "-100% (active)"}
{"compound": "CCCCCn1cnc2c(=S)nc[nH]c21", "growth": "110%"}
{"compound": "O=[N+]([O-])c1c(F)cccc1Nc1cccc(F)c1", "growth": "105%"}
{"compound": "CCOC(=O)/C=C/C(=O)[C@H](CC(C)C)NC(=O)[C@H](Cc1ccccc1)NC(=O)OCc1ccccc1", "growth": "50.8%"}
{"compound": "CCN(CC)CC(O)CNc1c2ccc([N+](=O)[O-])cc2nc2cc(OC)c(OC)cc12", "note": "(stereo not given)", "growth": "-16.2% (active)"}
{"compound": "CCOC(=O)C(Cc1cc(I)c(O)c(I)c1)NC(=O)c1ccccc1", "note": "(stereo not given)", "growth": "33.6%"}
{"compound": "O=C(/C=C\\c1cccc([N+](=O)[O-])c1)c1ccccc1", "growth": "31.1%"}
{"compound": "Cn1c2c(Cl)c(Cl)ccc2c2ccn3c(=O)c4ccccc4nc3c21", "growth": "100%"}
{"compound": "CCOC(=O)c1c2c(n3ccc(NC(=O)CCN(CC)CC)cc13)C(=O)c1ncccc1C2=O", "growth": "53.2%"}
{"compound": "c1ccc2c(Nc3cccc4ccccc34)cccc2c1", "growth": "32.1%"}
{"compound": "OC(c1cccc(C(F)(F)F)c1)c1cnccc1NC1CCCCCC1", "note": "(stereo not given)", "growth": "-2.39% (active)"}
{"compound": "C[C@@]1(N2C(=O)OC[C@@H]2c2ccccc2)C(=O)N([C@H](CC(=O)N2CCC(N3CCCCC3)CC2)C(=O)NCc2cccc(C(F)(F)F)c2)[C@@H]1/C=C/c1ccccc1", "growth": "38.4%"}
{"compound": "O=[N+]([O-])c1cccc(-c2nc3sccn3c2-c2ccnc(NCCCNS(=O)(=O)c3ccc(Br)cc3)n2)c1", "growth": "83.8%"}
{"compound": "CCCC(=O)Oc1ccc(/C(=C(/CC)Cc2ccccc2)c2ccc(OCCN3CCCC3)cc2)cc1", "growth": "49%"}
{"compound": "COc1cc(C#N)cc(OC)c1OCCN(CCOc1c(OC)cc(C#N)cc1OC)S(=O)(=O)c1ccc(C)cc1", "growth": "103%"}
{"compound": "CN1CCN(Cc2ccc(NC(=O)c3[nH]ncc3Nc3ncnc4[nH]ccc34)cc2)CC1", "growth": "7.23% (active)"}
{"compound": "Clc1nc(Cl)c2c3c(sc2n1)CCCC3", "growth": "49.7%"}
{"compound": "CN1CCN(Cc2ccc(NC(=O)c3[nH]ncc3Nc3ccnc4ccsc34)cc2)CC1", "growth": "29.2%"}
{"compound": "Cc1cc(-c2nc3ccccc3s2)ccc1NC(=O)COc1ccc(Cl)cc1", "growth": "94.1%"}
{"compound": "Nc1nc2ccc(-c3nc4ccc5[nH]ncc5c4c4c3CCC4)cc2s1", "growth": "33.9%"}
{"compound": "COc1cc2nc3cc([N+](=O)[O-])ccc3c(NCCCNCC(C)(C)O)c2cc1OC", "growth": "-68.9% (active)"}
{"compound": "O=C(CO[N+](=O)[O-])Nc1ccc(C(=O)/C=C/c2ccc(Cl)cc2)cc1", "growth": "14.9%"}
{"compound": "CC1=C(NCCN2CCCC2)C(=O)c2c(OCc3ccc(F)c(Cl)c3)cccc2C1=O", "growth": "57.8%"}
{"compound": "CCCCCCCCCc1cc(CN2CCCCC2)c(O)c(CN2CCCCC2)c1", "growth": "45.1%"}
{"compound": "COc1cc(OC)c(/C=C/S(=O)(=O)Cc2cnc(OC)c(N)c2)c(OC)c1", "growth": "10.5%"}
{"compound": "O=C(CN1CCOCC1)Nc1ccc(Cn2nnc3c2C(=O)c2nnn(Cc4ccc(NC(=O)CN5CCOCC5)cc4)c2C3=O)cc1", "growth": "-92.1% (active)"}
{"compound": "O=C1c2cc3c(cc2-c2c1c1cc(Cl)c(Cl)cc1c(=O)n2CCCn1ccnc1)OCO3", "growth": "-9.41% (active)"}
{"compound": "Cc1nc2nc(N)nc(N)c2nc1C", "growth": "99.5%"}
{"compound": "COc1ccc2nc3cc(Cl)ccc3c(N3CCN(c4ccnc(N5CCN(C)CC5)n4)CC3)c2c1", "growth": "46.1%"}
{"compound": "CCN(CC)CC(O)c1cc(-c2ccc(Cl)cc2)nc2c(C)c(Cl)ccc12", "note": "(stereo not given)", "growth": "-93.5% (active)"}
{"compound": "CS(CCCCN=C=S)=NC(=O)c1c(F)c(F)c(F)c(F)c1F", "note": "(stereo not given)", "growth": "80.3%"}
{"compound": "O=C1c2cccnc2C(=O)c2c1c(C(=O)OCCN1CCOCC1)c1ccccn21", "growth": "-47.5% (active)"}
{"compound": "COc1cc2c(cc1O)CCc1cc(O)cc(OC)c1-2", "growth": "91.3%"}
